Assay outcomes (PubChem BioAssay)
Rows were chosen to be rich in hits. Some 1.6% of all compounds tested hit in one or more screens of this group.
gsp ag: qHTS for Agonist of gsp, the Etiologic Mutation Responsible for Fibrous Dysplasia/McCune-Albright Syndrome: qHTS; gsp mutant cells, cAMP HTRF, 30 min; Potency, µM (doses to about 76.9 µM), for the others: at the highest dose activation (cAMP increase), most hits filed as activators; 0.13% of 340,000 active; active = well fitted activation curve with a large enough effect; inconclusive = small, poorly fitted or top-dose-only effect, or another doubt; inactive = no such curve, though single readings can be large or run the other way; cell line not stated here;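 note: phosphodiesterase inhibitor Ro 20-1724 added with compounds to block cAMP breakdown; nearly all actives have a fitted effect of over 60% in size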
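Cells stably selected in G418 were plated at 2000/well, grown 16-24 hr, then given compounds in DMSO with the PDE inhibitor […] (300 uM solution added) for 30 min at 37C; cAMP was read by HTRF.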
Mito fusion act: qHTS Assay for Small Molecule Inhibitors of Mitochondrial Division or Activators of Mitochondrial Fusion; S. cerevisiae fusion-defective mutant growth rescue, CellTiterGlo 48 h; Potency, µM (series often up to 46.1 µM), for inactives: at the top dose growth rescue (activation), most hits filed as activators; 0.23% of 320,000 active; note: % of control where 0% means no effect; nearly all actives have a fitted effect of over 45% in size
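Yeast fusion mutant, YPEG (non-fermentable carbon), compound, 48 h at 37C non-permissive; CellTiterGlo added, 10 min RT, luminescence read. Rescued growth = division inhibition.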
gsp antagonist: qHTS for Antagonists of gsp, the Etiologic Mutation Responsible for Fibrous Dysplasia/McCune-Albright Syndrome: qHTS; Potency, µM (series often up to 76.9 µM), for the others: top-dose activity change, negative = inhibition, usual class: inhibitors; 0.4% of 340,000 active; gsp-mutant cells, cAMP HTRF, 30 min; calls by dose curve; cell line not stated here;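 note: intracellular cAMP measured with PDE inhibitor Ro 20-1724 present during compound exposure; % is set by controls: 0 for no effect and ±100 for the full control effect; nearly all actives have a fitted effect of over 65% in size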
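Cells, 2000/well, grown 16–24 h in DMEM 10% FBS with 0.5 mg/ml G418, then compounds plus […] (300 uM addition stock), 30 min at 37C. cAMP read by HTRF (cAMP-d2 and anti-cAMP antibody-K in lysis buffer) after 30 min RT.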
FUS suppressor: qHTS for Suppressors of FUS Proteinopathy: Primary screen using FUS-linked yeast assay | Potency, µM (titrated, usually from 76.6 µM), most hits filed as activators | S. cerevisiae FUS-expressing, growth rescue, OD600, 24 h | AID 1347120, 2019 | 0.24% of 390,000 active;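 note: plate controls were DMSO vehicle for no effect and reference control for full effect; nearly all actives have a fitted effect of over 55% in size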
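Quantitative HTS measuring growth restoration of FUS-toxic yeast. Galactose-induced cells (OD 0.005) were exposed 24hr at 30C to compounds at several concentrations, then absorbance at 600 nm was recorded.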
ALOX12 inh: Primary qHTS assay for inhibitors of human arachidonate 12S-lipoxygenase (ALOX12): Round 2; purified 12hLO, xylenol orange hydroperoxide absorbance; Potency, µM (highest dose often 108 µM), without a hit: at the top dose activity change, negative = inhibition, most hits filed as inhibitors; Polyunsaturated fatty acid lipoxygenase ALOX12 (Homo sapiens), P18054; 1.1% of 580,000 active; note: % is set by controls: 0 for no effect and ±100 for the full control effect
Target sequence (P18054 whole entry, looked up): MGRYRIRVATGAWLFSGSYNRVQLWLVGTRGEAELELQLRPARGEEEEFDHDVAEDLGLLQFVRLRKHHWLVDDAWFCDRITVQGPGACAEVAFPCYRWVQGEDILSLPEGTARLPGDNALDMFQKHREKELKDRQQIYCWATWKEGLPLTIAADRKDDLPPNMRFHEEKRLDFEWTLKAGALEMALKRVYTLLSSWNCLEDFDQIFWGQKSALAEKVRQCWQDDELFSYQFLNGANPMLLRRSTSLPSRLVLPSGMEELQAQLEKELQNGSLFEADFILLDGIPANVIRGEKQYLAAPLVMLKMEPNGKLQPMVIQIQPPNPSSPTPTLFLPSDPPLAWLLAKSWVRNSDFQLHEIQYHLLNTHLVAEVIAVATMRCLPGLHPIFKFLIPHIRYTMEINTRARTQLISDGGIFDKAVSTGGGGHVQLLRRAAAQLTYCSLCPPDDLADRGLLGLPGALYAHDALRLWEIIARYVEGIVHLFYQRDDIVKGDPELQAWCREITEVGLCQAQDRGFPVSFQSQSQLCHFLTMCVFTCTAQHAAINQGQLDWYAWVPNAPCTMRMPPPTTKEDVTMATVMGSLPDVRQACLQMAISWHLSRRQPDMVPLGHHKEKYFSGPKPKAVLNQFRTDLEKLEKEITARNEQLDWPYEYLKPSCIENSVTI
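Hydroperoxide product was detected by ferrous iron/xylenol orange as the 573 to 405 nm absorbance ratio. Arachidonic acid at 40 uM (final) was turned over for 30 min at room temperature by 150 nM human 12hLO, pH 7.0 Hepes buffer, after 15 min compound preincubation.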
An asterisk follows results filed as active; i = inactive; u = inconclusive; x = no result shown; [ ] = dose if it differs, or a comment. Unless noted, calls come from the whole dose curve; as a rule, active = well fitted curve in the direction sought with a large enough effect; inconclusive = small, poorly fitted or top-dose-only effect, or another doubt; inactive = no such curve, though single readings can be large; an effect the other way counts as inactive or inconclusive. Potency is the fitted concentration of half-maximal effect.

SMILES	gsp ag	Mito fusion act	gsp antagonist	FUS suppressor	ALOX12 inh
NC(=S)N/N=C/c1ccc(-c2cc(Cl)ccc2Cl)o1	-19.6%	11.4%	-3.1%	u	22.4µM*
C/C(=N\NC(=O)CNc1cccc(C(F)(F)F)c1)c1ccc(Br)cc1	4.0%	1.4%	-3.0%	x	19.6%
Cc1ccc(NS(=O)(=O)c2ccc(C(=O)NNC(=O)c3ccccc3O)cc2)cc1	-10.3%	1.7%	-13.0%	i	44.7µM*
CC1CCCCN1C(=O)CSc1nc2ccccc2nc1Cc1ccc(Cl)cc1 (configuration not stated)	x	x	x	25.1µM*	-14.5%
COc1ccc(CN2CCC(Cc3ccccc3)CC2)cc1OC	4.0%	-2.2%	18.6%	i	u
Cc1ccc(S(=O)(=O)/C=C/C#N)cc1	x	-68.9%	x	x	u
CCOc1cc(NC(=S)NCC2CCCO2)c(OCC)cc1NC(=O)c1ccccc1C (configuration not stated)	-3.1%	-6.9%	-19.8%	i	-31.7%
NC(=O)c1ccsc1NS(=O)(=O)c1ccc([N+](=O)[O-])cc1	x	x	x	x	14.1µM*
NC(=S)Cc1nc(-c2ccc(Cl)cc2)cs1	-24.8%	-9.8%	13.1%	i	35.5µM*
NC(=O)[C@H](Cc1cc2ccccc2s1)NC(=O)[C@@H]1CC2(CC(c3cccc(NC(=O)[C@@H]4CCC(=O)N4)c3)=NO2)CN1C(=O)/C=C/Sc1ccccc1 (some centres not stated)	12.1%	0.1%	-8.6%	28.2µM*	u
Cc1ccc(N2C(=O)N3[C@H](c4cccc(C)c4)[C@@H]4C(=O)N(Cc5ccccc5)C(=O)[C@@H]4[C@]3(C)C2=O)cc1	-22.4%	u	-2.2%	i	8.3%
Cc1nn(C)c2ncc(C(=O)c3ccccc3O)cc12	5.1%[15.4 µM]	1.3%	-9.5%	i	-17.8%
S=C(NC(=NC=C(Cl)Cl)c1ccc(Cl)cc1)Nc1ccc(Cl)cc1	x	x	x	x	20µM*
O=C1OCC(CO)(CO)N=C1NNc1ccccc1[N+](=O)[O-]	2.4%	-5.6%	-21.9%	i	11.2µM*
CC1(C)CC2(CC(c3ccccc3)Oc3cc(O)ccc32)NC(=S)N1 (configuration not stated)	u	-0.6%	-13.0%	i	31.6µM*
CN(C)C(=S)NC(=S)Nc1ccc2ccccc2c1	-4.0%	x	u	x	35.5µM*
O=C(Nc1scc(-c2ccc(Br)cc2)c1C(=O)O)c1ccccc1F	12.4%[15.4 µM]	x	-23.5%	i	17.5%
O=C(N/N=C/c1cn(-c2cccs2)nc1-c1ccccc1)c1ccccc1Cl	28.4%	17.8µM*	-19.8%	x	-13.9%
Cc1ccc(NC(=O)CSc2nnc(-c3ccccc3F)n2-c2ccccc2)c(C)c1	x	x	x	i	x
CCOC(=O)c1ccc(NC(=O)c2cn(-c3ccccc3)nc2-c2ccc(OC)c(OC)c2)cc1	x	x	x	25.1µM*	-20.8%
NC(=S)N/N=C/c1ccccc1[N+](=O)[O-]	-1.0%[15.4 µM]	-3.3%	-7.2%	i	35.5µM*
O=c1[nH]c(=O)n(Cc2ccccc2)c2c1C(C(F)(F)F)(C(F)(F)F)N=C(c1ccco1)N2	-4.6%	7.7%	35.5µM*	i	u
CC(=O)NCCC(=O)Nc1ccc2c(c1)CCC2	x	x	x	x	2.7%
C=CCc1cccc(CNc2nc3ccccc3n2C)c1O	-3.9%	0.4%	-23.9%	i	31.6µM*
O=C(Nc1ccc2oc(-c3ccncc3)nc2c1)c1ccc(Cl)cc1Cl	x	x	x	x	2.3%
SMILES	gsp ag	Mito fusion act	gsp antagonist	FUS suppressor	ALOX12 inh
COc1cc(/C=N/NC(N)=O)ccc1OC(=O)c1ccc(C)cc1	x	-4.8%	x	x	x
CC(=O)c1c(C)[nH]c(C(=O)C(C)Sc2ccc(F)c(Cl)c2)c1C (configuration not stated)	x	x	x	x	44.7µM*
COC(=O)c1ccc(NC2=C(Cl)C(=O)OC2OC(=O)c2ccccc2)cc1 (configuration not stated)	2.8%	-10.5%	-16.3%	i	17.9%
O=c1[nH]c(=S)[nH]cc1Oc1ccc(Cl)cc1Cl	6.31µM*	-3.2%	11.1%	i	u
O=C(CSc1nc2ccccc2nc1Cc1ccc(Cl)cc1)N1CCN(c2ccccc2)CC1	x	x	x	i	-7.1%
Cn1cc(S(=O)(=O)N2CCC(C(=O)Nc3ccccc3OC(F)F)CC2)cc1C(N)=O	x	x	x	x	-3.8%
CC1=C(C(=O)Nc2ccccc2)C(c2ccc(Cl)cc2)n2c(s/c(=C/c3cccc(OCC(=O)O)c3)c2=O)=N1 (configuration not stated)	14.4%	-1.4%	-20.0%	u	44.7µM*
O=C(Cn1cc(Br)c(=O)[nH]c1=O)N1CCCCCC1	x	x	x	x	7.8%
COc1ccc(C(=O)N2CCC3(CC2)NC(=O)N(c2cccc(Cl)c2)N3)cc1	x	x	x	x	1.78µM*
CC(C)CCCCCCNC(=S)Nc1ccc(S(=O)(=O)N2CCOCC2)cc1	-36.8%	-1.5%	-17.2%	x	50.1µM*
Cc1ccc(/C=C2/SC(=S)N(c3ccc(S(=O)(=O)Nc4nccs4)cc3)C2=O)cc1	1.9%[15.4 µM]	-0.7%	31.6µM*	i	214.0%
O=C(CSCc1coc(-c2ccc(Cl)cc2)n1)NC1CCCCCC1	x	x	x	x	2.4%
Cc1cc(C(F)F)nn1Cc1nc2c3c4c(sc3ncn2n1)CCCC4	x	x	x	x	62.9%
O=C(Cc1cccc(Cl)c1)N1CCCC(c2nn(-c3cccc(Cl)c3)c(=O)[nH]2)C1 (configuration not stated)	x	x	x	x	15.8µM*
N#CCCn1cc(-c2csc(NC3CCCC3)n2)c2ccccc21	x	x	x	x	6.31µM*
C/C(CC(=O)Nc1ccc(Cl)cc1)=N\NC(=O)C1CCCCC1	x	x	x	x	16.2%
CC(C)c1cc(C(=O)N2CCNC(=O)C2)c2ccccc2n1	x	x	x	x	1.0%
Cc1ccccc1CN1CCNC(=O)C1CC(=O)NC1CCCCCCC1 (configuration not stated)	-21.1%	1.5%	2.5%	i	-22.3%
CN(C)c1ccc(N=Nc2ccc(S(N)(=O)=O)cc2)cc1	-9.3%[15.4 µM]	-8.8%	16.8%	i	-26.5%
C=CC[C@H](CC(=O)N[C@H](CO)Cc1ccccc1)C(=O)N[C@H](COC(=O)[C@@H](CC=C)CC(=O)OC(C)(C)C)Cc1c[nH]c2ccccc12	-11.8%	x	-13.3%	17.8µM*	0.0%
CCCOc1ccc(C(CC(=O)O)NC(=O)c2ccccc2F)cc1 (configuration not stated)	x	x	x	x	0.4%
COc1ccc(OC)c(S(=O)(=O)N2CCCCCCNC(=O)[C@@H]3CCCC[C@@H]32)c1	x	x	x	x	61.8%
CCCC(C(=O)Nc1c(C)cccc1C)N1C(=O)C(=O)c2ccccc21 (configuration not stated)	x	x	x	x	6.31µM*
CCN(CC)S(=O)(=O)c1ccc2c(c1)CCN2	x	x	x	x	0.3%
